Data published in PubChem BioAssay (NCI).
The panel holds about 83,000 compounds, 20% with a hit somewhere; the sample as a whole holds those more often.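 For each line, cells grew in 96-well plates with the test compound present at a single concentration for 48 hours.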 Values without a mark were called inactive. The source made the active and inactive calls. The calls were made as follows: active = growth percent below 10; inactive = the rest.

Assays:
Test in all cases: NCI-60 one-dose screen, 48 h (100 = growth as untreated, 0 = no growth, -100 = all killed)
NCI-H322M lung = settings: 10 µM
HOP-62 NSCLC = settings: 10 µM
NCI-H460 lung = settings: 10 µM
NCI-H522 lung = settings: 10 µM
A549/ATCC NSCLC = settings: 10 µM
DU-145 prostate = settings: 10 µM
MALME-3M melanoma = settings: 10 µM
SF-268 CNS = settings: 10 µM
SF-295 CNS = settings: 10 µM
SF-539 CNS = settings: 10 µM
UACC-257 melanoma = settings: 10 µM
M14 melanoma = settings: 10 µM
HCT-15 colon = settings: 10 µM
HT29 colon = settings: 10 µM
SNB-75 CNS = settings: 10 µM
PC-3 prostate = settings: 10 µM
SK-MEL-5 melanoma = settings: 10 µM
UACC-62 melanoma = settings: 10 µM
SK-MEL-2 melanoma = settings: 10 µM
HL-60(TB) leukemia = settings: 10 µM unless noted

Row | SMILES | growth (NCI-H322M lung) | growth (HOP-62 NSCLC) | growth (NCI-H460 lung) | growth (NCI-H522 lung) | growth (A549/ATCC NSCLC) | growth (DU-145 prostate) | growth (MALME-3M melanoma) | growth (SF-268 CNS) | growth (SF-295 CNS) | growth (SF-539 CNS) | growth (UACC-257 melanoma) | growth (M14 melanoma) | growth (HCT-15 colon) | growth (HT29 colon) | growth (SNB-75 CNS) | growth (PC-3 prostate) | growth (SK-MEL-5 melanoma) | growth (UACC-62 melanoma) | growth (SK-MEL-2 melanoma) | growth (HL-60(TB) leukemia)
1 | O=C(NCCCCC(c1ccc(F)cc1)c1ccc(F)cc1)Nc1ccc([N+](=O)[O-])c(C(F)(F)F)c1 | 6.54% (active) | -29% (active) | 7.56% (active) | -16.9% (active) | 6% (active) | 20.9% | -25.8% (active) | 18.5% | -4.61% (active) | -28.2% (active) | -15.7% (active) | -23.1% (active) | 0.604% (active) | -11% (active) | -9.8% (active) | -4.82% (active) | -100% (active) | -14.9% (active) | -71% (active) | 
2 | C#CC[Se]C(=O)c1ccc(C(=O)[Se]CC#C)s1 | 14.5% | 29.8% | 40.9% | 99.8% | 31.1% | 56% | 98.1% | 105% | 13.3% | 65.5% | 90.7% | 73.7% | 93.2% | 63.6% | 109% | 44.9% | 96.6% | 92.3% | 126% | -19.7% (active)
3 | COc1cc2cc(C(=O)N3C[C@@H](CCl)c4c3cc(OC(=O)N3CCN(C)[C@@H]5CSSC[C@@H]53)c3ccccc43)[nH]c2c(OC)c1OC | -7.87% (active) | -32.3% (active) | -13.4% (active) | -55.8% (active) | 7.2% (active) | -4.86% (active) | -70.3% (active) | -17.8% (active) | -8.99% (active) | -72.4% (active) | -15.4% (active) | -79% (active) | 1.23% (active) | -6.59% (active) | -87.6% (active) | -1.7% (active) | -32.2% (active) | -91.4% (active) | -89% (active) | 1.55% (active)
4 | O=C(/C=C/c1ccc(Br)cc1)c1nc2ccccc2n1Cc1ccc(Br)cc1 | 39% | -22.1% (active) | -14.4% (active) | -39.8% (active) | 30% | 17.9% | -42.9% (active) | 29.9% | -34.9% (active) | -60.2% (active) | -4.85% (active) | -26.7% (active) | -68.4% (active) | -27.6% (active) | 45% | 18.7% | 1.54% (active) | -66.5% (active) | 2.53% (active) | -13.2% (active)
5 | C=CC[Se]C(=O)c1cncc(C(=O)[Se]CC=C)c1 | -46.2% (active) | -60.6% (active) | -14% (active) | -89.5% (active) | 7.53% (active) | 5.92% (active) | -67% (active) | 7.42% (active) | -55.8% (active) | -99.9% (active) | -75% (active) | -86.7% (active) | -37.4% (active) | -14.4% (active) | -61.4% (active) | -65.8% (active) | -36.3% (active) | -62.3% (active) | -54.1% (active) | -26.2% (active)
6 | CC(=O)Oc1ccccc1C(=O)[Se]C(=NC(C)C)NC(C)C | -82.6% (active) | -70.9% (active) | -70.2% (active) | -97% (active) | -3.31% (active) | -92.6% (active) | -43.5% (active) | -30.9% (active) | -79% (active) | -98% (active) | -95.1% (active) | -92.7% (active) | -45.6% (active) | -57% (active) | -94.6% (active) | -62.9% (active) | -84.4% (active) | -44.2% (active) | -79.4% (active) | -41.3% (active)
7 | O=C(/C=C/c1ccc(F)cc1)c1nc2ccccc2n1Cc1ccc(Br)cc1 | -24.8% (active) | -68.6% (active) | -59.4% (active) | -64% (active) | 1.63% (active) | -42.2% (active) | -77.9% (active) | -4.4% (active) | -87.5% (active) | -92.5% (active) | -17.4% (active) | -57.7% (active) | -73.9% (active) | -33.2% (active) | 44.5% | -39.4% (active) | -76.2% (active) | -84% (active) | -61.3% (active) | -21.8% (active)
8 | CC(=O)C[n+]1cccc2c3ccccc3ccc21 |  |  |  |  |  |  |  |  |  |  |  |  |  |  |  |  |  |  |  | 85%
9 | C[C@H]1[C@H](OC(=O)CCC(=O)N(CCCc2cn(-c3ccc([N+](=O)[O-])cc3)nn2)CCNc2ccnc3cc(Cl)ccc23)O[C@@H]2OC3(C)CC[C@H]4[C@H](C)CC[C@@H]1[C@@]24OO3 | 81.5% | 69.4% | 53.5% | 5.13% (active) | 52.6% | 53.8% | 47.5% | 59.5% | 46.1% | 38.1% | 63.3% | 45.3% | 15.8% | -6.33% (active) | 89.2% | 41.2% | 17.8% | 39% | 26.7% | -24.2% (active)
10 | CC1=C(COCCOC(=O)c2ccc(S(=O)(=O)F)cc2)C2=C(C)C3(CC3)[C@@](C)(O)C(=O)C2=C1 | -25.8% (active) | -27.5% (active) | 2.07% (active) | -72.2% (active) | 4.56% (active) | -3.95% (active) | -78.2% (active) | 12.9% | -11.8% (active) | -76.2% (active) | -31.6% (active) | 11.1% | -29.6% (active) | -28.5% (active) | -15.9% (active) | 8.96% (active) | -92.1% (active) | -88.5% (active) | -99.4% (active) | -22.9% (active)
11 | O=C(/C=C/c1ccc(F)cc1)c1nc2ccccc2n1Cc1ccc(F)cc1 | 40.5% | -1.76% (active) | 6.65% (active) | 44.1% | 27.2% | 18.4% | -23.8% (active) | 16.2% | -10.9% (active) | -63.5% (active) | 25.6% | -3.51% (active) | -61% (active) | -30.5% (active) | 20.6% | 8.29% (active) | 21.1% | -41.7% (active) | 21.3% | 6.99% (active)
12 | N#C[Se]CC(=O)Nc1cccc(C(F)(F)F)c1 | -19.6% (active) | -57.6% (active) | -9.31% (active) | -70.2% (active) | -50.4% (active) | -13% (active) | -95.3% (active) | 2.88% (active) | -72.7% (active) | -91% (active) | -33.3% (active) | -42.7% (active) | -84.8% (active) | -31.9% (active) | -23.5% (active) | 26.8% | -73.4% (active) | -77.4% (active) | -31.1% (active) | 0.147% (active)
13 | O=C(/C=C/c1ccccc1)c1nc2ccccc2n1Cc1ccc(Br)cc1 | -6.79% (active) | -68% (active) | -47% (active) | -73.8% (active) | -3% (active) | -48.3% (active) | -64.7% (active) | 3.91% (active) | -71.9% (active) | -93.4% (active) | -51.1% (active) | -51.8% (active) | -70.3% (active) | -60.3% (active) | 16.2% | -31% (active) | -57% (active) | -94.2% (active) | -51.1% (active) | -14.4% (active)
14 | CC1=C2C(=C[C@@](C)(COP(=O)(Oc3ccccc3)Oc3ccccc3)[C@@H]2O)C(=O)[C@@](C)(O)C12CC2 | -59.5% (active) | -88.4% (active) | -35.4% (active) | -93.4% (active) | -53.9% (active) | -96.3% (active) | -96.7% (active) | -74.3% (active) | -59% (active) | -99.1% (active) | -41.2% (active) | -22.9% (active) | -32.5% (active) | -57.3% (active) | -94% (active) | -31% (active) | -99.2% (active) | -87.7% (active) | -83.9% (active) | 
15 | CC1=C(CCC=NNC(N)=O)C2=C(C)C3(CC3)[C@@](C)(O)C(=O)C2=C1 | -13% (active) | -78.8% (active) | -24.8% (active) | -90.4% (active) | -28.6% (active) | -29.2% (active) | -93.4% (active) | -31.4% (active) | 1.93% (active) | -99.1% (active) | -76.1% (active) | -35.8% (active) | -49.2% (active) | -31% (active) | -96.2% (active) | 2.58% (active) | -100% (active) | -88.1% (active) | -76.9% (active) | 
16 | COc1cc(OC)c(S(=O)(=O)N(CCCl)CCCl)cc1C(=O)/C=C/c1cc(OC)c(OC)c(OC)c1 | 12.9% | -5.79% (active) | 1.08% (active) | -69.1% (active) | 3.9% (active) | -30.3% (active) | -15.6% (active) | 2.74% (active) | 0.899% (active) | -74.1% (active) | -60% (active) | -59.4% (active) | -25.1% (active) | -58.7% (active) | -78.2% (active) | 10.3% | -71.3% (active) | -33.9% (active) | -94.5% (active) | -25.8% (active)
17 | CC12CCC3(CCC(=O)NCCCNc4ccnc5cc(Cl)ccc45)[C@@](C)(OO[C@]3(C)O1)O2 | 27.5% | -6.39% (active) | 7.06% (active) | -50.4% (active) | 25.3% | 38.2% | 17.5% | 5.01% (active) | -1.94% (active) | -65.6% (active) | 51.1% | -2.43% (active) | 6.51% (active) | 10.7% | -4.41% (active) | 28.3% | 14.2% | 11.1% | 23.3% | 14.9%
